# Compounds with a hit are over-represented: about 3.2% of the library has one in this group of screens.
# DENV2 CPE rescue = inhibitors of DENV2 cytopathic effect, primary screen, cell-based, plate reader, single concentration. AID 651640, 2012. DENV2-infected cells, cytopathic effect rescue. CPE inhibition, % at 9.99 µM. hit rate 1.7% among 350,000; in the data active = CPE inhibition above about 20%, passing the limit was not always enough; inconclusive = no clear call, values can overlap the other calls; tested in BHK-21 cells;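 note: 0% = median of neutral control wells and 100% = median of positive control wells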
# rRNA inh HTS = reduced GFP signal of wild-type E. coli, primary screen, bacterial rRNA inhibitor project, GFP/RFP fluorescence, OD600, single point; AID 720706, 2013; hit rate 1.6% among 350,000; E. coli WT GFP vs humanized-ribosome RFP mutants, 24 h; active compounds read low; DMSO median 0, no signal -100; GFP signal change (wild-type ribosome), % (test concentration not listed);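 active = significant combined selectivity score with lowered wild-type GFP, culture density cut under 30%, mutant RFP and density less affected; inactive = any of these conditions unmet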
# ERAP1 inh = human ERAP1 aminopeptidase inhibitors, primary screen, biochemical, single point, plate reader; Endoplasmic reticulum aminopeptidase 1 (Homo sapiens), Q9NZ08; recombinant ERAP1, Leu-AMC fluorescence, 60 min; inhibition, % at 10.7 µM; hit rate 0.15% among 340,000; AID 652197, 2013;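 active = mean replicate inhibition of at least 30%, or all replicates individually reaching that 30% level; inactive = mean below 30% and not every replicate reaching it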;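 note: 0% = neutral control wells and 100% = L-leucinethiol positive control wells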
# CaV13 FRET inh = Primary screen for inhibitors of IQ motif and Ca2+-dependent inactivation inhibitor domain binding in CACNA1D, Förster resonance energy transfer in living cells, …. HEK cells, CFP/YFP FRET ICDI-IQ, plate reader, 10 min; percent FRET-ratio fall versus neutral wells. inhibition, % at 12.3 µM. hit rate 0.098% among 340,000. AID 743397;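 active = mean replicate inhibition of at least 30% and at least 1% of replicates passing that level; inconclusive = only one of the two criteria is met; inactive = neither criterion is met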;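 note: 0% = median of the neutral control wells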
# INS-1E GSIS act = GLuc luminescence reporter in INS-1E cells, primary screen for activators of glucose-dependent secretion of insulin; hit rate 0.61% among 370,000; AID 743287, 2014; activation, % at 16.6 µM; INS-1E GLuc reporter insulin secretion, 2-3 h;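 active = lowest replicate activation of at least 40%, so every replicate reaches that level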;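 note: 0% = median of neutral control wells and 100% = median of IBMX positive control wells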
# PGC1a acetyl inh = inhibitors of PGC1a acetylation signal, primary screen, cell-based, U2OS, AlphaScreen, inhibitor mode | hit rate 0.17% among 350,000 | AlphaScreen anti-acetyl-lysine; with virally co-expressed GCN5 acetyltransferase | inhibition, % at 15.6 µM | AID 651687, 2012;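 active = every replicate shows inhibition of at least 40%; inconclusive = mean inhibition at least 40% but some replicate below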;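 note: 0% = neutral control wells and 100% = positive control wells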
# * hit, by the source's call; u = inconclusive; x = no result given; + = active, no number.
SMILES,DENV2 CPE rescue,rRNA inh HTS,ERAP1 inh,CaV13 FRET inh,INS-1E GSIS act,PGC1a acetyl inh
COC(=O)C1=C(C)N(Cc2cccc(C(F)(F)F)c2)C(=NCc2ccc(OC)cc2)NC1c1cccc(Cl)c1 (stereo not given),15,-54,-2,-4,+,x
CCCC#Cc1ccc([C@@H]2[C@@H](CO)N3CCCCN(CC4CCOCC4)C[C@@H]23)cc1,u,4,4,x,3,-2
CO[C@@H]1CN(C)C(=O)c2ccc(NS(C)(=O)=O)cc2OC[C@H](C)N(Cc2nccs2)C[C@@H]1C,72*,-1,-3,x,-1,4
c1ccc2c(CSc3ncnc4nc[nH]c34)cccc2c1,-4,-31*,-3,-3,-10,x
CCOC(=O)[C@]12Cc3c(cc(OC)c(OC)c3OC)[C@H]1N(C1CCCCC1)C(=O)c1cc(OC)ccc12,u,-50,x,-6,178*,x
COc1ccc(-c2csc(C(O)c3cccc(OC)c3)n2)cc1 (stereo not given),52*,1,7,-5,-1,3
Cc1ccc(S(=O)(=O)Nc2ccc3c(c2)C(=O)N([C@@H](C)CO)C[C@H](C)[C@H](CN(C)Cc2ccccc2)OCCCC[C@@H](C)O3)cc1,-20,10,x,x,-28,-1
C[C@@H]1CN([C@@H](C)CO)C(=O)CCCn2nncc2CO[C@@H]1CN(C)Cc1ccc(O)cc1,-1,1,2,x,-8,0
C[C@H](CO)N1C[C@H](C)[C@H](CN(C)C(=O)Nc2ccc(C(F)(F)F)cc2)Oc2c(NC(=O)CCCCCC(=O)Nc3ccccc3N)cccc2C1=O,35*,-2,-1,x,-1,2
O=C(NC12CC3CC(CC(C3)C1)C2)N1CCN(c2ccccn2)CC1,2,-19,1,-9,-3,-10
Cc1ccc(-n2c(Cc3cccc4ccccc34)n[nH]c2=S)c(C)c1,2,-45*,-1,-5,-1,-4
Cc1cc(-c2onc(C)c2C(=O)Oc2ccc(Cl)cc2)no1,73*,-15,-5,-4,23,-6
Cc1ccc(S(=O)(=O)N(C)C[C@H]2OCCCC[C@H](C)Oc3ccc(NC(=O)NC4CCCCC4)cc3C(=O)N([C@H](C)CO)C[C@H]2C)cc1,6,-3,3,x,-5,-11
CN(C)c1ccc(C(C(=O)NCC2CCCO2)N(C(=O)c2snc(C(N)=O)c2N)c2ccccc2)cc1 (stereo not given),9,0,4,-3,10,x
C=CCN(CC=C)C(=O)COn1nnc2ccc(S(=O)(=O)N3CCOCC3)cc21,u,7,2,-2,7,5
CCCN1[C@@H]2c3ccc(-c4cccc(F)c4)c(=O)n3C[C@H]1[C@H](CO)[C@H]2C(=O)NCC1CC1,-4,2,-2,x,8,x
C[C@@H]1CN([C@H](C)CO)S(=O)(=O)c2ccc(-c3ccc(C#N)cc3)cc2O[C@@H]1CN(C)Cc1ccccn1,-10,-6,x,x,0,7
CC(C)Cn1c(Cc2ccccc2)n[nH]c1=S,x,-11,12,-8,55*,9
COc1ccc(CC(=O)O/N=C(\N)c2ccncc2)cc1,8,-6,8,-3,9,x
CCC(c1nnnn1-c1ccc2c(c1)OCCO2)N1CCc2ccccc2C1 (stereo not given),-6,-26,-1,-5,55*,x
O=C1CCc2cc(S(=O)(=O)NC(Cc3ccccc3)C(=O)NCCC3=CCCCC3)ccc2N1 (stereo not given),-4,1,x,66*,-23,-5
Cn1c(N)c(C(=O)COC(=O)/C=C/c2ccccc2)c(=O)n(C)c1=O,u,-20*,-1,-5,23,4
Cc1nc(N)c(C#N)c(-c2cccnc2)c1C,x,x,x,x,48*,18
O=C(NC(=S)Nc1cccc2[nH]ncc12)c1ccccc1,4,1,-4,8,159*,17
CC(C)CC#Cc1ccc2c(c1)O[C@@H](CN(C)Cc1cncnc1)[C@H](C)CN([C@@H](C)CO)S2(=O)=O,24*,-23,1,x,-25,14

# From PubChem BioAssay
